# An excerpt weighted towards active compounds, which were near 9.3% of everything screened.
# NPC1 promoter act: NPC1 promoter activation. Huh7 NPC1 promoter luciferase reporter, 24 h. Potency, µM (highest dose often 9.22 µM), without a hit: at the highest dose activation, most hits filed as activators. actives 2.4% (n = 320,000); also: % of control where 0% means no effect; nearly all actives have a fitted effect of over 60% in size
#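 NPC1 promoter–luciferase Huh7 cells; 24 h compound; luminescence.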
# FLuc modulator: firefly luciferase modulation, counter-screen for miR-21 project; P08659; purified FLuc, Km substrates, luminescence inhibition; Potency, µM (highest dose often 57.5 µM), inactives show at the top dose activity change, negative = inhibition, actives largely listed as inhibitors; actives 6.9% (n = 360,000);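 also: plate controls were vehicle for no effect and reference inhibitor for full effect; nearly all actives have a fitted effect of over 55% in size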
# Target sequence (P08659 whole entry, looked up): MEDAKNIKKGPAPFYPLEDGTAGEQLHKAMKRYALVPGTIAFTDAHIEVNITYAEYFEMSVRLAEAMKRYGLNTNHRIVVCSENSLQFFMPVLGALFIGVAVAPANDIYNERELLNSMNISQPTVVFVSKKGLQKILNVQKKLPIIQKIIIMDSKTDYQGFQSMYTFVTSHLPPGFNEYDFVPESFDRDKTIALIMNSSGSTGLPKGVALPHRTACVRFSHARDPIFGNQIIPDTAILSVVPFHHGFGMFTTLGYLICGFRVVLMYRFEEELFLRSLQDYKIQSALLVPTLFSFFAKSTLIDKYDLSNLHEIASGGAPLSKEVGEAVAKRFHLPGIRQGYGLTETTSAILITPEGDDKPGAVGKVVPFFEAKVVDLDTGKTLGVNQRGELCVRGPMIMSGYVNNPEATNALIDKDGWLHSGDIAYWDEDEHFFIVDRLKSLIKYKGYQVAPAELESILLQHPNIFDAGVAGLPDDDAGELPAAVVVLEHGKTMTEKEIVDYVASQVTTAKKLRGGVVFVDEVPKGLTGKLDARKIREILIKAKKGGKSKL
#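 Purified P. pyralis luciferase, 10 nM final, with Km-level 10 uM D-luciferin and 10 uM ATP in 50 mM Tris acetate pH 7.5, 10 mM Mg acetate, 0.01% Tween-20, 0.05% BSA; 6-point qHTS titration about 60 µM downward; luminescence read.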
# ELG1 genotoxic: inducers of genotoxicity in HEK293T ELG1-luciferase cells; HEK293T ELG1-luciferase reporter, luminescence, 16 h; Potency, µM (series often up to 46 µM), inactives show at the highest dose activity change, positive = activation, actives largely listed as activators; actives 1.3% (n = 330,000); AID 504466; also: % of control where 0% means no effect; nearly all actives have a fitted effect of over 60% in size
#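 After overnight (16 hr) compound treatment at 37 °C, ELG1-luciferase HEK293T cells were lysed with ONE-Glo; luminescence quantified 30 min later at room temperature.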
# ELG1 repair inh: blocks ELG1-dependent DNA repair in HEK293T cells | HEK293T ELG1-luciferase reporter, luminescence, 16 h; DNA damage induced by 5-fluorouridine | Potency, µM (top dose mostly 46.1 µM), without a hit: at the top dose activity change, negative = inhibition, usual class: inhibitors | actives 2.3% (n = 330,000) | AID 504467; also: % is scaled to controls: 0 for no effect and ±100 for the full control effect; nearly all actives have a fitted effect of over 55% in size
#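 5-Fluorouridine DNA damage + compound/DMSO, 2,000 cells/well, 16 h, 37 °C/5% CO2. ONE-Glo, 30 min RT, luminescence. Readout = decrease in reporter signal.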
# Rab9 prom act: activators of Rab9 promoter. Potency, µM (series often up to 9.22 µM), without a hit: top-dose activation, negative = inhibition, actives largely listed as activators. Huh7 Rab9 promoter-luciferase reporter, luminescence, 24 h. actives 2.8% (n = 320,000); also: % of control where 0% means no effect; nearly all actives have a fitted effect of over 60% in size
#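 Huh7 cells stably carrying Rab9 promoter–luciferase reporter, plated 1500 cells/well, compound added after 2 h and incubated 24 h at 37 °C; luciferase luminescence then read after 10 min with detection reagent.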
# SMN2 splice up: SMN2 splice variant enhancement; HEK293 SMN2-luciferase splicing reporter, luminescence, 30-36 h; Potency, µM (highest dose often 46.1 µM), without a hit: at the top dose activity change, positive = activation, usual class: activators; actives 2.8% (n = 210,000); AID 1458; also: % of control where 0% means no effect; nearly all actives have a fitted effect of over 55% in size
#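 HEK293 cells carry an SMN2 […]–luciferase reporter in which exon 7 inclusion puts luciferase in frame. Cells were plated 10-12 h before compound addition, then incubated 30-36 h at 37C. ONE-Glo luminescence was read; sodium butyrate at 4.5 mM final served as control.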
# An asterisk follows results filed as active; u = inconclusive; x = not tested or not shown; [ ] = dose if it differs, or a comment. Calls follow the shape of the dose curve; as a rule, active = well fitted curve in the direction sought with a large enough effect; inconclusive = small, poorly fitted or top-dose-only effect, or another doubt; inactive = no such curve, though single readings can be large; an effect the other way counts as inactive or inconclusive. Potency is read from the fitted curve at half-maximal effect.
SMILES,NPC1 promoter act,FLuc modulator,ELG1 genotoxic,ELG1 repair inh,Rab9 prom act,SMN2 splice up
CCN(CC)c1ccc(/C=C2/C(=O)ON=C2C)cc1,-2%,12µM*,6%,u,-3%,-2%
COc1ccc(/C(O)=C(\C#N)c2nc3ccccc3n2C)cc1OC,0%,-17%,3%,3%,0%,-15%
COc1cc(/C=C(\NC(=O)c2ccccc2)C(=O)NCCO)c([N+](=O)[O-])cc1OC,0%,1%,0%,1%,-1%,-7%
CCCCOC(=O)c1ccc(NC(=O)c2cc(-c3ccccc3)on2)cc1,x,6%,x,x,x,x
O=C(Nc1cccc(C(=O)O)c1)Nc1ccc2c(c1)OCO2,u,0.11µM*,-21%,2.6µM*,u,x
O=C(C[C@H]1C/C=C\CC[C@H](Cc2ccc(F)cc2)C(=O)O[C@H](c2ccccc2)CNC1=O)N[C@H](CO)Cc1ccccc1,x,x,-6%,10µM*,x,x
CC(C)C1Oc2ccccc2C(=O)N(CC(=O)c2ccc3c(c2)OCCO3)C1=O (stereo unspecified),1.1µM*,2.4µM*,u,u,1.4µM*,x
COc1ccc(N2C(=O)CSC2c2ccc3c(c2)OCO3)c(OC)c1 (stereo unspecified),-1%,-1%,3%,2%,8%,15%
O=C(NCC(=O)N(c1ccccc1F)C(C(=O)NC1CCCC1)c1ccco1)c1ccco1 (stereo unspecified),1%,0%,-5%,-8%,-11%,x
Cc1cccc(-n2c(C)cc(/C=N\NC(=O)c3ccco3)c2C)c1,u,9.5µM*,u,u,1.1µM*,13%
COc1ccc(C2=NN(c3ccccc3)C(=O)/C2=C\c2ccc(O)c(OC)c2)cc1,6%,u,10%,4%,13%,7%
OCCN(/C=N/c1nc(-c2ccc(Br)cc2)cs1)CCO,u,19µM*,21µM*,u,u,14%
Cn1c(=O)c2c(nc(N3CCN(c4ccccc4)CC3)n2CCCc2ccccc2)n(C)c1=O,0%,0%,-17%,u,-9%,-29%
CCC(=O)Nc1ccc(OCc2nc3ccccc3s2)cc1,2µM*,4.3µM*,2.9µM*,u,0.63µM*,5µM*
O=C(COC(=O)c1cc2ccccc2oc1=O)Nc1cccc(S(=O)(=O)N2CCCCCC2)c1,2%,-19%,u,u,12%,17%
Cc1cccc(-c2c3c(=O)n(C)c(=O)n(C)c3cn2C(C)C)c1,1%,1%,1%,-7%,-7%,30%
COc1ccc(NC(=O)Nc2ccccc2C(N)=O)cc1OC,x,19µM*,x,x,x,-8%
O=C(Nc1ccc2c(c1)OCCO2)c1ccc(NC(=O)C2CCCO2)cc1 (stereo unspecified),14%,12µM*,5%,25%,22%,-5%
Brc1ccccc1OCCOc1cccc2cccnc12,-3%,12µM*,11%,u,-3%,u
COc1ccc(CCNC(=O)CCCn2c(=O)c3cccn3c3ccccc32)cc1OC,x,-1%,x,x,x,x
O=C(O)COc1ccccc1/C=N/NC(=O)CNC(=O)c1ccc(F)cc1,8%,-2%,0%,3%,-2%,x
CCOC(=O)C1=C(C)NC2=C(C(=O)CC(c3ccc(OC)c(OC)c3)C2)C1c1ccc(C)o1 (stereo unspecified),0%,2%,-1%,u,u,13%
CCOC(=O)c1sc2nc(CC(=O)OC)nc(NCc3ccco3)c2c1C,0%,-14%,-7%,u,-3%,8%
COc1ccc(OCC(=O)N/N=C2\CCc3ccccc32)cc1,2%,19µM*,u,u,7%,-5%
COc1ccc(C(=O)NNC(=O)c2cc3cc(OC)ccc3oc2=O)cc1,1%,1%,2%,-8%,-2%,x
SMILES,NPC1 promoter act,FLuc modulator,ELG1 genotoxic,ELG1 repair inh,Rab9 prom act,SMN2 splice up
COc1ccc(CNC(=O)c2ccc3ccccc3n2)cc1OC,-5%,-3%,7%,16µM*,-9%,x
CCOC(=O)c1c(NC(=O)CN2CCN(C(=O)c3ccco3)CC2)sc2c1CCCC2,-7%,-2%,-9%,21µM*,-4%,-62%
CC(C)COc1ncnc2c1sc1nc3c(cc12)COC(C)(C)C3,4µM*,24µM*,u,u,3.2µM*,x
O=c1c2c(nc3n1CCCCC3)sc1c(O)c(Br)ccc12,4µM*,2.7µM*,2.3µM*,u,2.8µM*,16µM*
CCC1CCc2sc(C(=O)NNC(=S)NCC3CCCO3)cc2C1 (stereo unspecified),-5%,-18%,0%,9%,1%,x
CCC1=NN(C(=O)c2ccc(Cl)cc2)C(O)(c2ccccc2)C1 (stereo unspecified),-1%,-3%,-4%,-18%,1%,x
O=C(NCCc1c[nH]c2ccccc12)C(=O)NCC1OCCN1S(=O)(=O)c1ccc(Cl)cc1 (stereo unspecified),2%,5%,-5%,13µM*,-10%,-62%
Cc1ccnc(SCC(=O)N2CCc3ccccc32)n1,3.2µM*,u,u,u,2.8µM*,x
CCOc1ccccc1N(CC(=O)Nc1ccc2c(c1)OCCO2)S(C)(=O)=O,-4%,3%,0%,-5%,2%,1%
COc1ccccc1N1CCN(C(=O)CSc2nc3ccccc3nc2N2CCC(C)CC2)CC1,-8%,-2%,-24%,26µM*,-9%,x
C/C(=N\NC(=O)c1nnn(-c2nonc2N)c1CSc1ccc(Cl)cc1)c1ccco1,0%,-1%,18%,u,-1%,x
CC(/C=N\N1CCN(Cc2ccc(C)cc2)CC1)=C\c1ccccc1,1%,-12%,-1%,14%,-6%,-65%
CC1(C)OC(=O)C(=Cc2ccc(-c3ccc(S(N)(=O)=O)cc3)o2)C(=O)O1,-4%,11µM*,u,u,1%,4%
Cc1nn(C2CCS(=O)(=O)C2)c(Cl)c1/C=C/C(=O)OCC(=O)c1cc(C)n(-c2ccc(F)cc2)c1C (stereo unspecified),-15%,-7%,1%,13µM*,-23%,-70%
O=C(NCc1ccco1)c1noc2c1CCCC2,17%,-10%,2%,u,27%,-3%
O=C(O)CCC(=O)c1ccc(-c2ccccc2)cc1,25%,8.5µM*,9%,u,u,29%
Cc1ccccc1NS(=O)(=O)c1ccc2c3c(cccc13)C(=O)N2C,-5%,2%,21µM*,u,0%,x
O=C(NNc1nc2cc3c(cc2s1)OCCO3)c1ccccc1,u,9.5µM*,u,u,u,20µM*
CCCC(=O)NNc1c2ccccc2nc2ccccc12,-29%,1%,-2%,3%,-43%,-8%
Cc1ccc2cc3cc(C(=O)N4CCCCC4C)oc3nc2c1 (stereo unspecified),1.4µM*,3µM*,u,u,1.6µM*,11µM*
CCOP(=O)(OCC)c1nc(/C=C/c2ccccc2)oc1NCc1ccc(OC)cc1,6%,-2%,-2%,u,-2%,9%

# Assay outcomes deposited in PubChem BioAssay by National Center for Advancing Translational Sciences (NCATS).
